DT40 TDP1 CPT – qHTS for Inhibitors of human tyrosyl-DNA phosphodiesterase 1 (TDP1): qHTS in cells in presence of CPT | chicken DT40 Tdp1-/-;hTDP1 cells + 20 nM CPT, ATP luminescence, 48 h | Potency, µM (highest dose often 46.2 µM), inactives show at the highest dose activity change, negative = growth inhibition, usual class: inhibitors | actives 12% (n = 420,000) | AID 686979, 2013; also: potency is read from the fitted curve at half-maximal effect; nearly all actives have a fitted effect of over 55% in size
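Chicken DT40 Tdp1-/- cells stably complemented with human TDP1 were seeded at 400 cells/well in medium containing 20 nM camptothecin, exposed to pin-transferred compounds, and grown at 37 °C for at least 48 hr. Viability was read as ATP luminescence.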
HT1080 IDH1KD tx – qHTS for induction of synthetic lethality in tumor cells producing 2HG: qHTS for the HT-1080-IDH1KD cell line. actives 2% (n = 360,000). HT-1080 IDH1 knockdown viability, ATP luminescence, 48 h. Potency, µM (highest dose often 46.1 µM), for inactives: at the top dose activity, negative = toxicity, usual class: cytotoxic;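 also: potency is read from the fitted curve at half-maximal effect; 0% = DMSO wells and -100% = cell-free medium wells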
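Using the IDH1-knockdown HT-1080 line run in the same batch and compound series as the NT line, viability after 48 h at 37 °C was determined by CellTiter-Glo luminescence and expressed as % activity.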
DT40 TDP1 no CPT – qHTS for Inhibitors of human tyrosyl-DNA phosphodiesterase 1 (TDP1): qHTS in cells in absence of CPT | AID 686978, 2013 | Potency, µM (doses to about 46.2 µM), for the others: top-dose activity change, negative = growth inhibition, most hits filed as inhibitors | actives 15% (n = 420,000) | DT40 Tdp1-/- hTDP1 cells, no CPT, ATP luminescence, 48 h; also: potency is read from the fitted curve at half-maximal effect; nearly all actives have a fitted effect of over 55% in size
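Chicken DT40 Tdp1-/- cells stably complemented with human TDP1 were seeded at 400 cells/well with DMSO in place of 20 nM camptothecin. After compound pinning, cells grew at least 48 hr at 37 °C; viability read by CellTiter-Glo luminescence.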
IL-1B inflam inh – qHTS for Inhibitors of Inflammasome Signaling: IL-1-beta AlphaLISA Primary Screen. THP-1 LPS/ATP IL-1B secretion, AlphaLISA, 16 h; stronger effect = lower value. actives 4.7% (n = 360,000). activity change, % at 57.5 µM; in the data active = activity change below about -50%; inconclusive = mostly about -30% to -49%
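THP-1 cells pretreated 1 hr with compounds (up to 57.5 uM final), then stimulated with LPS (250 ng/mL final) plus ATP (1.25 mM final); secreted IL-1B measured by AlphaLISA after 16 hr, decreased signal indicating inhibition.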
HT1080-NT tox – qHTS for induction of synthetic lethality in tumor cells producing 2HG: qHTS for the HT-1080-NT fibrosarcoma cell line | HT-1080-NT fibrosarcoma viability, CellTiter-Glo ATP luminescence, 48 h | actives 1.6% (n = 360,000) | Potency, µM (top dose mostly 46.1 µM), inactives show at the highest dose activity, negative = less viability, usual class: cytotoxic;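 also: NT is the 2HG producing partner of a matched IDH1 knockdown line; potency is read from the fitted curve at half-maximal effect; 0% = DMSO-treated cells and -100% = media-only wells without cells; nearly all actives have a fitted effect of over 55% in size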
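HT-1080-NT fibrosarcoma cells (2HG-overproducing), 750 cells/well in RPMI with 5% FBS, dosed after 2 h and incubated 48 h at 37C. CellTiter-Glo luminescence normalized to DMSO and no-cell wells; concentration-response curves fitted and classed.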
* hit, by the source's call; i = inactive; ? = inconclusive; / = no result given; [ ] = remark or other dose. Only some compounds are listed: those with a hit (about 19% of all), similar ones and a draw of the others. Unless noted, calls follow the shape of the dose curve; as a rule, active = well fitted curve in the direction sought with a large enough effect; inconclusive = small, poorly fitted or top-dose-only effect, or another doubt; inactive = no such curve, though single readings can be large; an effect the other way counts as inactive or inconclusive. Unless noted, % is scaled to controls: 0 for no effect and ±100 for the full control effect.

SMILES | DT40 TDP1 CPT | HT1080 IDH1KD tx | DT40 TDP1 no CPT | IL-1B inflam inh | HT1080-NT tox
Cc1ccc(S(=O)(=O)CCC(=O)OCC(=O)c2cc(C)ccc2C)cc1 | -8% | 1% | 8% | 11 | 3%
Cc1ccc(-n2ncc(C(=O)NC3CC3)c2C2CCN(C(=O)OC(C)(C)C)CC2)cc1 | -18% | 18% | -3% | 36 | 15%
Nc1nc(Nc2ccccc2)nc(NCc2ccco2)c1[N+](=O)[O-] | ? | -9% | ? | -15 | -5%
Cc1ccc(COCCN2CCN(S(=O)(=O)c3ccc(C)cc3)CCC2=O)cc1 | ? | 1% | ? | 34 | 3%
C=C(C)CN(CC)c1nc(N)c2c(N)nc3c(c2c1C#N)CC(=O)N3C12CC3CC(CC(C3)C1)C2 | 3.3µM* | -19% | 3.3µM* | -60* | -29%
Cc1onc(-c2ccc(Cl)cc2)c1-c1ccnc(SCC(=O)Nc2cc(Cl)cc(Cl)c2)n1 | ? | 0% | ? | -13 | -5%
CCOC(=O)c1ccc(S(=O)(=O)N2CCN(C(=O)c3cccc(S(=O)(=O)N4CC(C)OC(C)C4)c3)CC2)cc1 (configuration not stated) | 16µM* | -9% | 9.2µM* | -20 | 1%
COCCn1c(CN2CCN(c3ccccc3)CC2)nc2c1c(=O)n(C)c(=O)n2C | 10µM* | 2% | 10µM* | 16 | -3%
COc1ccc(OC)c(NC(=O)CC2SC(=Nc3ccc(F)cc3)N(CCC3=CCCCC3)C2=O)c1 (configuration not stated) | ? | -6% | ? | 25 | -6%
Fc1cc(Cl)ccc1Nc1nc(NCc2ccccc2)nc2ccsc12 | 12µM* | -16% | 9.2µM* | -15 | 0%
CC(=O)c1ccc(N2CCN(C(=O)C(=O)c3cn(CC(=O)N4CCCCCC4)c4ccccc34)CC2)cc1 | 23µM* | -1% | 13µM* | i | 3%
O=[N+]([O-])c1ccc(OC/C=C2\Oc3ccc([N+](=O)[O-])cc3C2N2CCOCC2)cc1 (configuration not stated) | ? | -28% | 23µM* | -59* | ?
Cn1c(Oc2ccccc2NCc2cc(Br)ccc2O)cc(=O)n(C)c1=O | 18µM* | ? | 23µM* | 9 | ?
COc1ccc2cc(C(=O)C3CCCN(Cc4ccccn4)C3)ccc2c1 (configuration not stated) | ? | -20% | 18µM* | -27 | -20%
C=CCn1c(=O)c(C(=O)Nc2cc(C)ccn2)c(O)c2ccccc21 | 29µM* | 22% | 26µM* | 0 | ?
Cc1ccc(-c2cc(C(=O)NCCc3ccccc3)c3ccccc3n2)cc1C | 21µM* | / | ? | / | /
CN(Cc1ccc(OCC(O)CN2CCCCC2)cc1)Cc1ccnc2ccccc12 (configuration not stated) | 9.2µM* | -12% | 4.6µM* | -15 | -14%
Cc1ccc(Cn2c(C(=O)Nc3cccc(Cl)c3)cc3sccc32)cc1 | 18µM* | / | ? | / | /
CN(C)S(=O)(=O)c1ccc(NC(=O)CNc2cc(S(=O)(=O)N3CCCC3)ccc2OCC(F)(F)F)cc1 | 21µM* | -9% | 18µM* | 11 | -5%
O=C(c1cccc(F)c1)N1CCC[C@@]2(CCN(c3ccccn3)C2)C1 | -1% | / | -21% | / | /
CCC(CC)c1nn2c(=O)cc(COc3ccc(NC(=O)c4ccc(Cl)cc4)cc3)nc2s1 | 0% | / | 3% | / | /
COCCN(C(=O)Cc1coc2cc(C)c(C)cc12)c1c(N)n(Cc2ccccc2)c(=O)[nH]c1=O | 0% | 8% | 3% | -2 | 8%
Cc1cnc(C(=O)Nc2ccc(N3CCN(C(=O)OC(C)(C)C)CC3)cc2)cn1 | 4.6µM* | ? | 2.3µM* | 50 | ?
Cc1ccccc1NC(=O)NCc1ccc2c(c1)OCO2 | -9% | -2% | 5% | 0 | -1%
CCc1nnc(NC(=O)CCC(=O)N2CCN(Cc3ccc(C)cc3C)CC2)s1 | ? | -12% | 18µM* | 33 | -8%
SMILES | DT40 TDP1 CPT | HT1080 IDH1KD tx | DT40 TDP1 no CPT | IL-1B inflam inh | HT1080-NT tox
O=C(COc1ccccc1)N(Cc1cccnc1)c1nc2ccc(F)cc2s1 | 1% | / | -12% | / | /
Cc1ccccc1-c1cc(N2CCN(C)CC2)ncn1 | 6% | / | 6% | / | /
COc1ccc(CCNC(=O)c2nc3ncccn3n2)cc1OC | ? | 8% | 16µM* | -3 | 6%
O=C(CCCCCNC(=O)c1ccccc1)N/N=C/c1ccc(O)cc1O | -19% | -22% | -30% | 90 | -25%
Cc1cc(N2C(=O)C(O)=C(C(=O)c3ccc(C)o3)C2c2ccc([N+](=O)[O-])cc2)no1 (configuration not stated) | ? | 1% | ? | 17 | 6%
COc1ccc(CCNC(=O)c2cc3cc(F)ccc3nc2C)cc1OC | 21µM* | 4% | 9.2µM* | 44 | 6%
COc1ccc(Cl)cc1NC(=O)CSc1nc(N2CCOCC2)nc(N2CCOCC2)n1 | ? | 8% | ? | 5 | 1%
COc1ccc(NC(=O)Cc2csc(NC(=O)Nc3ccccc3OC)n2)cc1 | 26µM* | -25% | 23µM* | -25 | -23%
O=C(Cn1c(=O)oc2ccccc21)Nc1ccccc1Cl | -2% | -1% | ? | 3 | 4%
CCn1cc(/C=C(\NC(=O)c2ccc(OC)cc2)C(=O)N2CCOCC2)c2ccccc21 | -7% | -3% | 22% | -3 | 3%
CN(CCc1ccccc1)C(=O)c1cccc(NC(=O)Cc2cccc(NC(=O)C3CCCN(C(=O)C4CC4)C3)c2)c1 (configuration not stated) | ? | 4% | ? | 6 | -1%
Cc1ccc(N(Cc2ccccc2)C(=O)c2ccc(F)cc2)cc1 | 21µM* | -8% | ? | -28 | -17%

Bioassay records: PubChem BioAssay, National Center for Advancing Translational Sciences (NCATS)
